Records with an inconclusive call do not appear. Active and inactive are the calls of the source. The call rests on the fitted dose curve; in most records, active means well fitted inhibition curve with a large enough effect; inconclusive means small, poorly fitted or top-dose-only effect; inactive means flat fitted curve, though single readings scatter.

The assay has as its target Lysine-specific demethylase 5B (Homo sapiens) (UniProt Q9UGL1). As to the kind of experiment: Optimization screen for KDM5B Histone Demethylases FDH coupled qHTS against the LOPAC library (AID 1347166). Put shortly:
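KDM5BDeltaAP (200nM final) in 50mM HEPES pH 7.5, 0.01% Tween-20 was preincubated with compound for 10 min at room temperature. A substrate mix of 12.5uM H3K4Me3, 25uM a-ketoglutarate, ascorbate, Fe2+, NAD+ and formaldehyde dehydrogenase was then added. NADH fluorescence (340/450 nm) was read initially and after 30 min.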

Chain of Lysine-specific demethylase 5B (Homo sapiens) (Q9UGL1 whole entry, looked up): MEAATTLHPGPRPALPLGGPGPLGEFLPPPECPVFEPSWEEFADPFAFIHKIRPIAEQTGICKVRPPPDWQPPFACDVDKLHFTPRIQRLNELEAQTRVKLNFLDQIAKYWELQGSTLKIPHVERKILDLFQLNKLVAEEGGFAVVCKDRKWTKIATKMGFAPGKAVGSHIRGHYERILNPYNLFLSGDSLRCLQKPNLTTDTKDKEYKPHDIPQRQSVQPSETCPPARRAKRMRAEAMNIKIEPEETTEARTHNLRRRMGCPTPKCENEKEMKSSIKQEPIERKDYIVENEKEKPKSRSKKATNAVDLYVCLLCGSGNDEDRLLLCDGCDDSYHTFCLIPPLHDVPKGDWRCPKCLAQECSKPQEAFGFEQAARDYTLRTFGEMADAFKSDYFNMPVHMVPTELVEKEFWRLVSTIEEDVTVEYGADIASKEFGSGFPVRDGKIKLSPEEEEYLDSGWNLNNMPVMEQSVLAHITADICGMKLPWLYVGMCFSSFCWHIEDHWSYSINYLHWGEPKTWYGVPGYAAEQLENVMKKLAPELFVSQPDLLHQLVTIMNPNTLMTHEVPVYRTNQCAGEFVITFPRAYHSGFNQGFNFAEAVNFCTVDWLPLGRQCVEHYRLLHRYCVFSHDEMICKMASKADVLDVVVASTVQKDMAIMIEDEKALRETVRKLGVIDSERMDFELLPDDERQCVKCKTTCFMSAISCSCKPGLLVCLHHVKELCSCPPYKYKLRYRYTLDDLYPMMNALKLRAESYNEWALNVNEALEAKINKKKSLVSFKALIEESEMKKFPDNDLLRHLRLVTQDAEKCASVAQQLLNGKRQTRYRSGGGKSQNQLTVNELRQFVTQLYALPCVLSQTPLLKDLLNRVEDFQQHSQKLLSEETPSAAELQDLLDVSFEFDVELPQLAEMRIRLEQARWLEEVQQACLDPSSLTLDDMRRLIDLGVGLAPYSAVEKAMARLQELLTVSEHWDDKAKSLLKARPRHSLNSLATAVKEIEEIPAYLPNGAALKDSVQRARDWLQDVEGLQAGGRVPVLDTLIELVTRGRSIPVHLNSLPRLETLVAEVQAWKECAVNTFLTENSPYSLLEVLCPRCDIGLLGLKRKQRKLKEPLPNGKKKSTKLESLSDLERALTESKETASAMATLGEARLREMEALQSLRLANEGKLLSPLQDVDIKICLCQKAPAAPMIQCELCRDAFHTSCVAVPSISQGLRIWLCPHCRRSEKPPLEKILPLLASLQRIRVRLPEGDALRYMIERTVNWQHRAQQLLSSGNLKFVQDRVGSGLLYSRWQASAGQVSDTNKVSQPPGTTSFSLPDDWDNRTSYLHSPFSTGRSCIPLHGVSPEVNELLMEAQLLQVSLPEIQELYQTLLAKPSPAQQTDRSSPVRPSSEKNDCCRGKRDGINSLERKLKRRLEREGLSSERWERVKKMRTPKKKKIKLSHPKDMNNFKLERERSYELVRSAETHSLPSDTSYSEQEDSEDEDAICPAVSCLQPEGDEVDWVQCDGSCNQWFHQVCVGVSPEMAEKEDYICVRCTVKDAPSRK

On to `OC[C@H]1O[C@@H](n2cnc3c(NC4CCCCC4)ncnc32)[C@H](O)[C@@H]1O`, for which the result was inactive.

For `Nc1nc(Cl)nc2c1ncn2[C@@H]1O[C@H](COP(=O)(O)OP(=O)(O)OP(=O)(O)O)[C@@H](O)[C@H]1O`, the outcome was inactive. In the case of `CSc1ccccc1N1CCN(CCCCCC(=O)NC2CCCc3ccccc32)CC1` (stereo unspecified) it was “inactive”. Consider `CNC(=O)[C@H]1O[C@@H](n2cnc3c(NCc4cccc(I)c4)ncnc32)[C@H](O)[C@@H]1O`, for which the molecule was classed as inactive.

Take `Ic1ccc(N2CCN(Cc3c[nH]c4ncccc34)CC2)cc1`: the outcome was inactive. In the case of `CN(C)CCC(c1ccc(Cl)cc1)c1ccccn1` (stereo unspecified) it was “inactive”; in that of `N#C/C(=C\c1ccc(-c2cc(Cl)ccc2Cl)o1)C(=O)Nc1cccc2ncccc12`, “inactive”; in that of `COc1ccc(/C=C/C(=O)Nc2ccccc2C(=O)O)cc1OC`, “inactive”. Regarding `C[C@@H](CN1CCC(Cc2ccccc2)CC1)[C@@H](O)c1ccc(O)cc1`, the result was inactive. The result for `CC(C)Cc1ccc([C@H](C)C(=O)O)cc1` reads “inactive”; that for `O=C(O)CC1CCCc2ccccc2C1O` (stereo unspecified), “inactive”. In the case of `Cc1ccc(C(=O)O[C@H](C(=O)O)[C@@H](OC(=O)c2ccc(C)cc2)C(=O)O)cc1` (tested in a mixture with another compound), the result was inactive. For `COc1ccccc1CNCCCCCCNCCCCCCCCNCCCCCCNCc1ccccc1OC`, the molecule was called inactive. In the case of `CCCCC#Cc1nc(NC)c2ncn([C@@H]3O[C@H](CO)[C@@H](O)[C@H]3O)c2n1` it was “inactive”; in that of `O=C(O)/C=C/C(O)c1ccc(Cl)cc1` (stereo unspecified), “inactive”; in that of `O=C1O/C(=C/Br)CCC1c1cccc2ccccc12` (stereo unspecified), “inactive”.
